NPR1 activator – GC-A (human) enzyme activation. activation, % at 10 µM. P16066. HEK293 GC-A cells, cGMP TR-FRET, EC30 ANP; 0% at EC30 ANP, 100% saturating ANP. 370,000 tested, 0.14% active. AID 1671463; in the data active = activation above about 40%
HSF-1 act – increases HSF-1 driven luciferase reporter signal | NIH3T3-HGL HSF-1 luciferase reporter, MG132, 8 h; 100% = twice DMSO control signal | activation, % at 9 µM | 300,000 tested, 1.7% active | AID 504408;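 active = mean replicate activation of at least 50% with a set share of replicates each reaching 50%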;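 note: 0% = median of the neutral control wells and 100% = twice that signal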
aDG glyco act – alpha-DG glycosylation activation; Pro5-aDG cells, alpha-DG glycosylation AlphaScreen (IIH6); 0% Pro5, 100% B10-LARGE cell signal; activation, % at 10 µM; 360,000 tested, 0.22% active; AID 624168;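 active = activation of at least 8% versus controls, or a plate z-score of at least 8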;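 note: Pro5 are CHO cells carrying HIG-tagged alpha-DG that lacks glycosylation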
NPR2 activator – GC-B (human) receptor activation | P20594 | HEK293-GC-B cells, CNP EC30, cGMP TR-FRET; 0% at EC30 CNP, 100% saturating CNP | activation, % at 10 µM | 370,000 tested, 0.11% active;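 active = activation at 10 µM reaching about 35% in either raw or pattern-adjusted values, limit read from the data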
Dyrk1A ADPGlo – blocks rat Dyrk1A kinase activity. inhibition, % at 12.5 µM. ADP-Glo luminescence, NFATc1 peptide. Q63470. 310,000 tested, 0.43% active; in the data active = inhibition above about 50%;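 note: plate controls were vehicle with enzyme for no effect and no enzyme for full effect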
HSF1 inhib – HSF1 inhibition; NIH3T3-HGL HSE-luciferase, MG132-induced, luminescence 8 h; stronger effect = lower value; 300,000 tested, 0.77% active; activity change, negative = inhibition, % at 7.5 µM (by protocol); AID 2098;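 active = more than half of replicate wells show activity change below -50%, luminescence cut by over half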;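 note: luciferase reports HSF-1 transcriptional activity via heat shock element; 0% = median of DMSO wells and -100% = zero luminescence signal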
Starred values were filed as active, the others as inactive; . = no result given. Sampled rows, rich in hits. Any-hit rate of the full collection: about 2.5%.

SMILES	NPR1 activator	HSF-1 act	aDG glyco act	NPR2 activator	Dyrk1A ADPGlo	HSF1 inhib
C/C(CC(=O)Nc1ccc2ccccc2c1)=N\NC(=O)c1cnccn1	2	74*	0	-4	-9	30
COCCCNC(=O)CSc1c2c(nc3ccc(Cl)cc13)CCCC2	-1	40	1	-5	25	37
CC(=O)N1Cc2ccccc2CC1C(=O)N1CCN(c2ccccc2)CC1 (stereo unspecified)	1	4	0	78*	.	-3
Cc1ccc(S(=O)(=O)N2CCN(C(=O)CCC(=O)N3CCc4ccccc43)CC2)cc1	0	21	0	-3	-1	12
CCN(CC(=O)Nc1ccc(NC(C)=O)cc1)C(=O)/C=C/c1ccco1	1	11	0	0	.	5
O=C(N/N=C/c1ccccc1C(=O)O)c1ccc(COc2cccc3cccnc23)cc1	-1	3	0	-1	.	0
O=C(N/C(=C/c1cccc(Br)c1)c1nc(=S)[nH][nH]1)c1ccccc1	1	5	0	-5	18	5
COc1ccc(-c2cn3cc(C(F)(F)F)cc(Cl)c3n2)cc1	2	17	0	-7	.	9
COc1cc(/C=N\NC(=O)C(C)(C)O)ccc1OC/C=C/c1ccccc1	-1	39	0	-4	1	5
O=C(CS(=O)(=O)Cc1ccccc1)N1CCc2ccccc21	3	2	0	1	1	3
Cc1ccc(F)c(Cn2cnc3c(cnn3C(C)(C)C)c2=O)c1Cl	32	.	1	38*	3	.
Cn1c2ccccc2c2ncn(CCCN3CCOCC3)c(=O)c21	-3	-12	0	0	6	0
CCOc1ccc(OCc2cccc(C(=O)N3CCCC3)c2)cc1	1	-60	0	-1	0	-51*
O=C(CCNC(=O)c1ccccc1Cl)NCc1cccnc1	2	-27	0	3	10	1
O=C(/C=C/c1ccc(Br)o1)Nc1nccs1	1	83*	1	2	3	76
CC(C)N=C(NS(=O)(=O)c1cccs1)c1ccccc1	3	-1	0	4	.	-3
Cc1cccc(NC(=O)c2ccc(N3CCCCC3)c([N+](=O)[O-])c2)n1	5	62*	0	4	10	32
CC1CCN(C(=O)CSc2nc3ccccc3s2)CC1	3	54*	0	3	11	30
CCn1c(COc2ccccc2C)nnc1SCC(=O)Nc1cc(C)on1	-6	-32	0	6	.	-21
O=C(c1ccc([N+](=O)[O-])o1)N1CCN(c2nc3c(Cl)cccc3s2)CC1	0	20	2	-7	12	18
Cc1ccc(OCC(=O)N2CCCCC2)c(Br)c1	2	17	0	3	-7	13
COc1ccc(OCCN2C(=O)c3ccccc3C2=O)cc1	-2	-62	0	-1	-10	-55*
O=C1Cc2ccccc2C(=O)N1	6	.	0	-1	.	.
Cc1ccc2nc(-c3ccccc3)c(Cc3ccccn3)n2c1	4	.	0	4	.	.
Brc1ccc(OCCOc2cccc3cccnc23)cc1	-5	67*	0	-1	0	30
SMILES	NPR1 activator	HSF-1 act	aDG glyco act	NPR2 activator	Dyrk1A ADPGlo	HSF1 inhib
CC(=O)Oc1ccc(/C=c2\sc3ncnn3c2=O)cc1	0	2	0	-4	37	1
CN1c2ccccc2C(O)=C(C(=S)Nc2ccc(Cl)cc2)S1(=O)=O	2	60*	0	6	-3	27
CC(=O)Nc1ccc(S(=O)(=O)NCc2ccc(C(=O)NCc3ccc4c(c3)OCO4)cc2)cc1	-2	-72	0	0	-3	-62*
O=C1Nc2ccc(Br)cc2C1Cc1ccccc1F (stereo unspecified)	-9	3	0	-8	.	-1
CCc1nccn1C(=O)c1cnn2c(C(F)F)cc(-c3ccccc3)nc12	.	-91	.	.	.	-88*
O=C(CSc1c2c(nc3ccccc13)CCCC2)NCc1ccco1	1	86*	0	-1	-6	40
COc1cc(NC(=S)NCCN2CCOCC2)cc(OC)c1	1	-9	0	-4	-3	-2
CCNC(=O)C1(C)CCCN(C(=O)c2cc(OC)ccc2Br)C1 (stereo unspecified)	2	.	0	2	.	.
Cc1c(C(=O)Nc2nc3ccccc3[nH]2)oc2ccc(Br)cc12	-2	18	0	-5	-1	-4
O=C(NCc1nnc(SCC(=O)N2CCCCCC2)o1)c1ccccc1F	7	-7	0	3	3	0
Cc1ccc(NCc2nc3ccccc3n2C)c(C)c1	-3	64*	0	-4	6	33
COc1ccc(S(=O)(=O)N2CCOCC2)cc1NC(=O)COC(=O)CCS(=O)(=O)c1ccc(C)cc1	-4	.	0	0	-4	.
Clc1ccc(-c2nsc(N3CCOCC3)n2)c(Cl)c1	14	62*	0	-5	2	28
O=C(CCNC(=O)c1ccc(Cl)cc1)Nc1ncccc1O	1	-89	0	2	3	-87*
CCOC(=O)c1cccc(NC(=O)Cn2c(CC(=O)NC)nc3ccccc32)c1	3	101*	2	1	0	85
COc1ccc(NC(=O)c2ccc([N+](=O)[O-])o2)cc1	0	64*	0	-4	-2	44
O=C(NCCN1CCOCC1)c1ccc(Cl)c(S(=O)(=O)N2CCCC2)c1	1	11	0	8	.	-4
COC(=O)c1cc(NC(=O)C23CCC(C)(C(=O)O2)C3(C)C)cc(C(=O)OC)c1 (stereo unspecified)	-5	-1	0	4	0	-8
Oc1ccc(-c2nc3ccccc3s2)c(O)c1	9	61*	2	-5	29	31
O=c1ccc2ccc(Oc3ccc([N+](=O)[O-])cc3[N+](=O)[O-])cc2o1	.	68*	.	.	.	33
Cc1nc(NC(C)c2ccccc2)sc1C(=O)Nc1ccccc1 (stereo unspecified)	-3	-89	0	-1	2	-87*
O=C(CSc1nnc(-c2ccco2)n1Cc1ccccc1)OC1CCCCC1	-5	79*	0	-2	5	47
O=C(NCc1ccco1)c1ccc(CS(=O)(=O)c2cccc(C(F)(F)F)c2)o1	0	3	0	5	2	-1
CC(=O)Nc1sc(C)c(C)c1C(=O)OCCOc1ccccc1	-1	62*	0	-4	0	31
